Results reported in PubChem BioAssay AID651899 (Broad Institute, 2012).
Results with a measured potency or affinity are listed apart. The source made the active and inactive calls. How the calls were made is not given here.

Assay: cytotoxicity in HEK293 cells, dose response, cytotoxicity control, cell-based, plate reader, cherry-pick (AID 651899);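 further: cells exposed to compound for 48 hours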
Conditions: series mostly up to 26 µM; activity change, negative = cytotoxicity: at the top concentration

Structure (SMILES)	activity change, negative = cytotoxicity
Cc1cc(C)n(-c2ccc(C(=O)Nc3ccc4c(c3)OCO4)cc2)n1	-5.5% (inactive)
O=C(Nc1ccc2c(c1)[C@H]1C[C@@H](CC(=O)N3CCc4ccccc4C3)O[C@@H](CO)[C@H]1O2)c1cccnc1	-13.1% [at 12 µM] (inactive)
COC(=O)c1c(C(=O)OC)c(-c2cccc(F)c2)n2c1CS(=O)C2 (stereo not drawn)	25.7% (inactive)
CN1c2ccc(-c3cccc(F)c3)cc2[C@@H]2[C@@H](CCN2C(=O)c2ccncc2)[C@H]1CO	16.7% [at 23.5 µM] (inactive)
O=C(Nc1ncc2c(n1)CC(c1cccc(Cl)c1)CC2=O)c1ccco1 (stereo not drawn)	5.23% (inactive)
C=CCn1c(SCc2c(C(=O)OC)sc(N)c2C(=O)OC)nnc1-c1ccc(Br)cc1	-6.79% (inactive)
CCC(Sc1nc2ccsc2c(=O)n1Cc1ccc(C(=O)O)cc1)C(=O)Nc1cccc(OC)c1 (stereo not drawn)	60% (inactive)
CC(Oc1ccc2c(-c3ccccc3)cc(=O)oc2c1)C(=O)NCc1ccccn1 (stereo not drawn)	-28.5% (inactive)
CCOc1ccc(-n2c(SCC(N)=O)nc3c(c2=O)SCC3)cc1	7.2% (inactive)
CC1CCCN(c2ccc(C(=O)Nc3cccnc3)cc2[N+](=O)[O-])C1 (stereo not drawn)	-22.5% (inactive)
CC(=O)c1ccc(N2CCN(C(=O)c3ccc4c(c3)OCO4)CC2)cc1	-0.24% (inactive)
CC(=O)c1ccc(N2CCN(c3ncccn3)CC2)c([N+](=O)[O-])c1	16.1% (inactive)
Cc1ccccc1-n1c(SCC(=O)N(C)C2CCS(=O)(=O)C2)nc2ccccc2c1=O (stereo not drawn)	10.8% (inactive)
NC(=O)c1ccc(Oc2cccc3cccnc23)c([N+](=O)[O-])c1	22.6% (inactive)
COc1cc(C(=O)Nc2cccnc2)cc(OC)c1OC	-20.2% (inactive)
CC(=O)c1ccc(C(=O)N2CCCC(CO)(Cc3ccccc3C)C2)s1 (stereo not drawn)	-20.1% (inactive)
CSc1ccc(S(=O)(=O)N2CCC(C(=O)Nc3cccnc3)CC2)cc1	-0.874% (inactive)
CC(C)(C)[S@](=O)N1Cc2cc(C(=O)NCc3ccccc3F)nc(-c3cccc(-c4cccnc4)c3)c2[C@@H]1CCO	-18.8% [at 23.5 µM] (inactive)
